ELG1 genotox = genotoxicity induction in ELG1-luciferase HEK293T cells. Potency, µM (doses to about 46 µM), for the others: top-dose activity change, positive = activation, hits mostly activators. HEK293T ELG1-luciferase reporter, luminescence, 16 h. actives 1.3% (n = 330,000); further: % of control where 0% means no effect; nearly all actives have a fitted effect of over 60% in size
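Genotoxicity was scored as increased ELG1-luciferase reporter signal, measured by ONE-Glo luminescence (30 min, room temperature). Compound or vehicle exposure of the HEK293T reporter cells lasted 16 hr at 37°C.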
SMN2 splice enh = SMN2 splice variant enhancement; HEK293 SMN2-luciferase splicing reporter, luminescence, 30-36 h; Potency, µM (doses to about 46.1 µM), for inactives: at the highest dose activity change, positive = activation, most hits filed as activators; actives 2.8% (n = 210,000); further: % of control where 0% means no effect; nearly all actives have a fitted effect of over 55% in size
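HEK293 cells carry an SMN2 minigene-luciferase reporter in which exon 7 inclusion puts luciferase in frame. Cells were seeded at 2000 cells/well, attached for 10-12 hours, then exposed to compounds for 30-36 hours at 37C before ONE-Glo luminescence.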
FLuc modulator = firefly luciferase modulation, counter-screen for miR-21 project. actives 6.9% (n = 360,000). P08659. Potency, µM (doses to about 57.5 µM), for inactives: at the highest dose activity change, negative = inhibition, actives largely listed as inhibitors. purified FLuc, Km substrates, luminescence inhibition;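 further: plate controls were vehicle for no effect and reference inhibitor for full effect; nearly all actives have a fitted effect of over 55% in size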
Target sequence (P08659 whole entry, looked up): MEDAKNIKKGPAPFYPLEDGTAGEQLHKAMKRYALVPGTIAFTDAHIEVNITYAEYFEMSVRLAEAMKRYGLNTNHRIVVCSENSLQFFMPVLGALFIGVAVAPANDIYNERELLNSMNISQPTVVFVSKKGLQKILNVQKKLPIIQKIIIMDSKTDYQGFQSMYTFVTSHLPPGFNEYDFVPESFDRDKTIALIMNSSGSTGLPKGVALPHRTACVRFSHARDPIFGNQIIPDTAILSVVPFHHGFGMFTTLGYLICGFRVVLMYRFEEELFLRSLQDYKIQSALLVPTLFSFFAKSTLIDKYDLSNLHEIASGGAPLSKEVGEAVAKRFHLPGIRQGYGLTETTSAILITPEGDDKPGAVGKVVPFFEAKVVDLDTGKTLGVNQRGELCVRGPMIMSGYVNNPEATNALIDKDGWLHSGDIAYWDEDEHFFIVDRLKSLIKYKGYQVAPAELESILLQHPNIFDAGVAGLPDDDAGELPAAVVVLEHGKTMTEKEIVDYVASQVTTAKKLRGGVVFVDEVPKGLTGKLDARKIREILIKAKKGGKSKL
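Purified P. pyralis luciferase, 10 nM final, with Km-level 10 uM D-luciferin and 10 uM ATP in 50 mM Tris acetate pH 7.5, 10 mM Mg acetate, 0.01% Tween-20, 0.05% BSA; 6-point qHTS titration about 60 µM downward; luminescence read.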
Rab9 prom act = Rab9 promoter activation. Huh7 Rab9 promoter-luciferase reporter, luminescence, 24 h. Potency, µM (top dose mostly 9.22 µM), for the others: at the highest dose activation, negative = inhibition, actives largely listed as activators. actives 2.8% (n = 320,000). AID 485297; further: % of control where 0% means no effect; nearly all actives have a fitted effect of over 60% in size
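Huh7 cells stably carrying Rab9 promoter–luciferase reporter, plated 1500 cells/well, compound added after 2 h and incubated 24 h at 37 °C; luciferase luminescence then read after 10 min with detection reagent.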
KinaseGlo FLuc = blocks Kinase-Glo luciferase, a counter-screen artifact; Q27757; Kinase-Glo luciferase, ATP luminescence, 8 min; Potency, µM (series often up to 38.3 µM), for inactives: at the highest dose activity change, negative = inhibition, most hits filed as inhibitors; actives 0.28% (n = 200,000); further: on the % scale 0 is the no-effect control and ±100 the full control effect; nearly all actives have a fitted effect of over 60% in size
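Luminescence was the read-out, taken after 8-minute incubation at ambient temperature. Luciferase turned over luciferin with 10 uM ATP in imidazole pH 7.2 buffer containing KCl, MgCl2, Tween 20 and BSA.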
NPC1 promoter act = activates the NPC1 promoter; Huh7 NPC1 promoter luciferase reporter, 24 h; Potency, µM (top dose mostly 9.22 µM), inactives show top-dose activation, usual class: activators; actives 2.4% (n = 320,000); further: % of control where 0% means no effect; nearly all actives have a fitted effect of over 60% in size
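Luminescence read-out of NPC1 promoter-driven luciferase in stably transfected Huh7 cells; compounds delivered in DMSO and left 24 h at 37C, 5% CO2, qHTS titration format.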
* hit, by the source's call; ? = inconclusive; nt = no result given; [ ] = remark or other dose. Rows were chosen to be rich in hits. Some 7.4% of all compounds tested hit in one or more screens of this group. The call rests on the fitted dose curve; in most records, active means well fitted curve in the direction sought with a large enough effect; inconclusive means small, poorly fitted or top-dose-only effect, or another doubt; inactive means no such curve, though single readings can be large; an effect the other way counts as inactive or inconclusive. Potency means the concentration at half of the fitted maximal effect.

SMILES	ELG1 genotox	SMN2 splice enh	FLuc modulator	Rab9 prom act	KinaseGlo FLuc	NPC1 promoter act
CC(C)c1ccc(NC(=O)C2(C)Cc3ccccc3C(=O)O2)cc1 (configuration not stated)	nt	-10%	-16%	nt	nt	nt
CCOc1ccc(CCNC(=O)c2cnc3sc(N4CCC(C)CC4)nn3c2=O)cc1	nt	nt	1%	nt	nt	nt
CCN(C(=O)c1cc2cccc(OC)c2oc1=O)c1ccccc1	-5%	10µM*	1%	1%	0%	-4%
O=C(O)c1cccc(NC(=O)c2cccc(S(=O)(=O)Nc3cccc([N+](=O)[O-])c3)c2)c1	0%	nt	?	4%	nt	2%
CNc1ccccc(-c2ccc3cc4c(cc3n2)OCO4)c1=O	?	nt	3.4µM*	?	?	?
O=C(NCCCCCCNC(=O)ON=C1CCCCC1)ON=C1CCCCC1	nt	-15%	nt	nt	-1%[39.9 µM]	nt
O=c1c2c3c(sc2nc2n1CCCC2)CCC3	3%	13%	0%	7%	2%	2%
Cc1nc(C(C)NC(=O)CCc2nnc(CCCc3ccccc3)o2)c(C)s1 (configuration not stated)	?	16µM*	15µM*	2.8µM*	-4%	?
CCc1cccc(C)c1Nc1c(-c2cccs2)nc2nc(C)cc(C)n12	nt	-3%	2%	nt	nt	nt
COc1cc(/C=C(\C#N)C(=O)Nc2ccccc2C(=O)O)cc(Cl)c1OC	0%	2%	27µM*	-1%	2%	-9%
COc1ccc(Nc2ncc(C(=O)N3CCN(Cc4ccccc4)CC3)c3ccccc23)cc1	-9%	-41%	19µM*	-8%	1%	1%
CCS(=O)(=O)N1Cc2ccccc2CC1C(=O)Nc1ncc(C)s1 (configuration not stated)	?	13µM*	?	?	3%	26%
O=C(O)Cn1nnc(-c2ccc(OCc3ccccc3Cl)cc2)n1	5%	nt	19µM*	-3%	nt	2%
COc1ccc(OC)c(NC(=O)CSc2nccn2Cc2ccco2)c1	5%	nt	15µM*	2%	nt	4%
CCCCOc1ccc(-c2nc(SCC(N)=O)n[nH]2)cc1	12%	10%	11µM*	25%	-1%	?
Cn1c(O)c(C(C#N)=C2N=c3ccccc3=N2)c2ccccc21	1%	5%	9.5µM*	6%	0%	15%
Nc1nc2ncc(=O)[nH]c2c(=O)[nH]1	nt	10%	nt	nt	-5%	nt
Cc1ccc(S(=O)(=O)NCCc2cn3ccsc3n2)c(C)c1	nt	nt	-2%	nt	nt	nt
COc1ccc(-c2nnc(-c3cccs3)o2)cc1OC	14µM*	154%	8.5µM*	3.2µM*	-15%	2.8µM*
CCc1nnc(NC(=S)Nc2ccccc2)s1	-5%	22µM*	?	?	1%	?
O=C(NC1CCCCC1)c1ccc(-c2ccccc2[N+](=O)[O-])o1	2.1µM*	nt	3.8µM*	1.4µM*	nt	0.71µM*
O=C1/C(=C/c2ccccc2)CCC1C1CCCC1 (configuration not stated)	?	3%	1.2µM*	25%	-4%	20%
Cc1ccc(N2CCN(S(=O)(=O)c3nnc(NC(=O)c4cccc(F)c4)s3)CC2)cc1	nt	nt	-2%	nt	nt	nt
CCNC(=S)NNC(=O)c1cc(C)nc2ccccc12	-1%	16%	-14%	-8%	5%	-3%
Oc1nc(Nc2cccc(Cl)c2)sc1/C=C1\C=Nc2ccccc21	-4%	nt	?	8%	nt	8%
SMILES	ELG1 genotox	SMN2 splice enh	FLuc modulator	Rab9 prom act	KinaseGlo FLuc	NPC1 promoter act
Nc1c(-c2cccc(Cl)c2)cnn1-c1cccc(C(F)(F)F)c1	-3%	-27%	?	9%	-1%	2%
COc1ccccc1C(=O)NNC(=O)c1ccc(Cl)cc1	12%	nt	15µM*	26%	-4%	16%
COc1ccc(/C=C/C2=NNC(=O)CC2)cc1	?	16µM*	?	2.8µM*	-15%	27%
CN(C)c1ccc(/C=N\NC(=O)c2csnn2)cc1	?	16µM*	3.8µM*	0.63µM*	?	0.89µM*
CCOC(=O)CSc1nc2cccnc2n1C	0%	8%	-2%	-13%	3%	1%
COc1ccc(C(=O)N2CCC3(CC2)CN(c2ccccn2)C3)cc1	nt	-31%	nt	nt	-2%	nt
CCCCNC(=S)NNC(=O)c1cc(-c2cccnc2)nc2ccccc12	0%	nt	15µM*	0%	nt	-2%
COc1ccc(-c2cccc(NS(=O)(=O)c3cccc([N+](=O)[O-])c3)c2)nn1	-1%	nt	-15%	-3%	nt	0%
O=C(Nc1ccc(Br)cn1)c1cccc(-c2cc3ccccc3oc2=O)c1	?	11µM*	12µM*	4µM*	-1%	1.8µM*
Cc1cc(C)cc(NC(=O)C2CCCN2S(=O)(=O)c2cccc3nsnc23)c1 (configuration not stated)	nt	-18%	0%	nt	nt	nt
CCN(CC)CCCNC(=O)c1c(C)oc2ncn(CC(C)C)c(=O)c12	nt	nt	-5%	nt	nt	nt
CC(=O)c1c(C)[nH]c(C(=O)Nc2nccs2)c1C	?	13µM*	24µM*	2.8µM*	3%	?
Cc1c(/C(O)=C2/C(=O)C(=O)N(Cc3cccnc3)C2c2cccs2)cnn1-c1ccccc1 (configuration not stated)	?	-29%	-2%[2.3 µM]	3.5µM*	2%	?
Cc1nnc(SCC(=O)Nc2ccc3c(c2)OCCO3)s1	2%	1%	?	0%	0%	5%
COc1c(C(=O)Nc2ccc(Br)cn2)ccc2ccccc12	?	nt	5.4µM*	?	nt	18%
COc1ccccc1OC(=O)CCc1nc2ccccc2s1	-5%	-7%	19µM*	-1%	-20%	4%
CCOC(=O)c1c[nH]c2ccc3ccccc3c2c1=O	-4%	nt	?	0%	nt	-1%
COc1ccccc1C(=O)NC(=O)COC(=O)C1CC1C (configuration not stated)	-7%	nt	8.5µM*	0%	nt	8%
CCn1nnc2cc(C(=O)Nc3ccc(Cl)cc3C)ccc21	nt	nt	-10%	nt	nt	nt
COc1cccc(NC(=O)CCC(=O)N2Cc3ccccc3Oc3ncccc32)c1	nt	nt	-14%	nt	nt	nt
COc1ccc(C(=O)Nc2ccccc2C(=O)NC(Cc2ccc(O)cc2)C(=O)NNC(=O)c2ccc(C)cc2)cc1 (configuration not stated)	?	-1%	9.5µM*	-12%	-2%	-3%
c1ccc(Nc2ncnc3ccc(-c4cccnc4)cc23)cc1	nt	-7%	nt	nt	-1%	nt
O=C(Nc1nc(-c2nc3ccccc3s2)cs1)C1COc2ccccc2O1 (configuration not stated)	1%	25µM*	19µM*	28%	-4%	20%
CC(=O)Nc1cccc(/C(C)=N/Nc2nc3ccccc3s2)c1	?	11µM*	11µM*	?	-1%	2%

Compound activity deposited in PubChem BioAssay by National Center for Advancing Translational Sciences (NCATS).
